{"source": "paper PMC8222333", "about": "“AsCas12a ultra nuclease facilitates the rapid generation of therapeutic cell medicines”", "binders": {"B1": {"name": "TTTT (dsDNA)", "DNA 1": "GCTATCTAGTGCTCAGTACGCACTGTTTTAGGAAACTTCTGGCAGGACCAGGTCATGAGATCGGAAGAGCACACGTCTGAACTCCAGTCA", "DNA 2": "TGACTGGAGTTCAGACGTGTGCTCTTCCGATCTCATGACCTGGTCCTGCCAGAAGTTTCCTAAAACAGTGCGTACTGAGCACTAGATAGC", "RNA": "AAUUUCUACUCUUGUAGAUAGGAAACUUCUGGCAGGACC"}, "B2": {"name": "ATTA (dsDNA)", "DNA 1": "B1 DNA 1 with T26A, T29A", "DNA 2": "B1 DNA 2 with A62T, A65T", "RNA": "B1 RNA"}, "B3": {"name": "ATTC (dsDNA)", "DNA 1": "B1 DNA 1 with T26A, T29C", "DNA 2": "B1 DNA 2 with A62G, A65T", "RNA": "B1 RNA"}, "B4": {"name": "ATTG (dsDNA)", "DNA 1": "B1 DNA 1 with T26A, T29G", "DNA 2": "B1 DNA 2 with A62C, A65T", "RNA": "B1 RNA"}, "B5": {"name": "ATTT (dsDNA)", "DNA 1": "B1 DNA 1 with T26A", "DNA 2": "B1 DNA 2 with A65T", "RNA": "B1 RNA"}, "B6": {"name": "AATA (dsDNA)", "DNA 1": "B1 DNA 1 with T26A, T27A, T29A", "DNA 2": "B1 DNA 2 with A62T, A64T, A65T", "RNA": "B1 RNA"}, "B7": {"name": "AATC (dsDNA)", "DNA 1": "B1 DNA 1 with T26A, T27A, T29C", "DNA 2": "B1 DNA 2 with A62G, A64T, A65T", "RNA": "B1 RNA"}, "B8": {"name": "AATT (dsDNA)", "DNA 1": "B1 DNA 1 with T26A, T27A", "DNA 2": "B1 DNA 2 with A64T, A65T", "RNA": "B1 RNA"}, "B9": {"name": "ACTA (dsDNA)", "DNA 1": "B1 DNA 1 with T26A, T27C, T29A", "DNA 2": "B1 DNA 2 with A62T, A64G, A65T", "RNA": "B1 RNA"}, "B10": {"name": "ACTC (dsDNA)", "DNA 1": "B1 DNA 1 with T26A, T27C, T29C", "DNA 2": "B1 DNA 2 with A62G, A64G, A65T", "RNA": "B1 RNA"}, "B11": {"name": "ACTG (dsDNA)", "DNA 1": "B1 DNA 1 with T26A, T27C, T29G", "DNA 2": "B1 DNA 2 with A62C, A64G, A65T", "RNA": "B1 RNA"}, "B12": {"name": "ACTT (dsDNA)", "DNA 1": "B1 DNA 1 with T26A, T27C", "DNA 2": "B1 DNA 2 with A64G, A65T", "RNA": "B1 RNA"}, "B13": {"name": "AGAA (dsDNA)", "DNA 1": "B1 DNA 1 with T26A, T27G, T28A, T29A", "DNA 2": "B1 DNA 2 with A62T, A63T, A64C, A65T", "RNA": "B1 RNA"}, "B14": {"name": "AGGA (dsDNA)", "DNA 1": "B1 DNA 1 with T26A, T27G, T28G, T29A", "DNA 2": "B1 DNA 2 with A62T, A63C, A64C, A65T", "RNA": "B1 RNA"}}, "note": "Where a chain is given by its changes, count along the chain named."}
{"molecular_target": "dAsCas12a WT (Acidaminococcus sp., UniProt U2UMQ6 1-1307, D908A;E993A;D1235A)", "experiment": "Spec-seq (native PAGE EMSA with sequencing of bound and unbound); 25 mM Tris-HCl pH 7.4, 150 mM KCl, 5 mM MgCl2, 10% glycerol, 1 mM DTT, 40 ng/uL salmon sperm DNA; 400 nM Cas12a, 480 nM crRNA, 50 nM library, 37 C 1 h; native P; high values mean tight binding", "conditions": "not given", "units": {"binding signal": "lnKA"}}
{"binder": "B1", "binding signal": -5.51}
{"binder": "B2", "binding signal": -6.74}
{"binder": "B3", "binding signal": -6.67}
{"binder": "B4", "binding signal": -7.65}
{"binder": "B5", "binding signal": -8.27}
{"molecular_target": "dAsCas12a Ultra (Acidaminococcus sp., UniProt U2UMQ6 1-1307, M537R;F870L;D908A;E993A;D1235A)", "experiment": "Spec-seq (native PAGE EMSA with sequencing of bound and unbound); 25 mM Tris-HCl pH 7.4, 150 mM KCl, 5 mM MgCl2, 10% glycerol, 1 mM DTT, 40 ng/uL salmon sperm DNA; 400 nM Cas12a, 480 nM crRNA, 50 nM library, 37 C 1 h; native PAGE at room temperature; high values mean tight binding", "conditions": "protein: recombinant", "units": {"binding signal": "lnKA"}}
{"binder": "B1", "binding signal": -3.17}
{"binder": "B2", "binding signal": -4.56}
{"binder": "B3", "binding signal": -4.57}
{"binder": "B4", "binding signal": -5.43}
{"binder": "B5", "binding signal": -7.31}
{"binder": "B6", "binding signal": -8.32}
{"binder": "B7", "binding signal": -8.65}
{"binder": "B8", "binding signal": -8.59}
{"binder": "B9", "binding signal": -7.24}
{"binder": "B10", "binding signal": -6.74}
{"binder": "B11", "binding signal": -7.71}
{"binder": "B12", "binding signal": -8.57}
{"binder": "B13", "binding signal": -8.87}
{"binder": "B14", "binding signal": -8.33}
{"molecular_target": "dAsCas12a E174R (Acidaminococcus sp., UniProt U2UMQ6 1-1307, E174R;D908A;E993A;D1235A)", "experiment": "Spec-seq (native PAGE EMSA with sequencing of bound and unbound); 25 mM Tris-HCl pH 7.4, 150 mM KCl, 5 mM MgCl2, 10% glycerol, 1 mM DTT, 40 ng/uL salmon sperm DNA; 400 nM Cas12a, 480 nM crRNA, 50 nM library, 37 C 1 h; native PAGE at room temperature; high values mean tight binding;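 note: relative affinity from the bound to unbound sequence frequency ratio in Spec-seq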", "conditions": "protein: recombinant", "units": {"binding signal": "lnKA"}}
{"binder": "B1", "binding signal": -2.29}
{"binder": "B2", "binding signal": -2.6}
{"binder": "B3", "binding signal": -3.93}
{"binder": "B4", "binding signal": -4.83}
{"binder": "B5", "binding signal": -6.8}
{"binder": "B6", "binding signal": -7.04}
{"binder": "B7", "binding signal": -8.08}
{"binder": "B8", "binding signal": -8.34}
{"binder": "B9", "binding signal": -5.96}
{"binder": "B10", "binding signal": -6.65}
{"binder": "B11", "binding signal": -7.65}
{"binder": "B12", "binding signal": -8.23}
{"binder": "B13", "binding signal": -8.92}
{"molecular_target": "dAsCas12a S542R (Acidaminococcus sp., UniProt U2UMQ6 1-1307, S542R;D908A;E993A;D1235A)", "experiment": "Spec-seq (native PAGE EMSA with sequencing of bound and unbound); 25 mM Tris-HCl pH 7.4, 150 mM KCl, 5 mM MgCl2, 10% glycerol, 1 mM DTT, 40 ng/uL salmon sperm DNA; 400 nM Cas12a, 480 nM crRNA, 50 nM library, 37 C 1 h; native PAGE at room temperature; high values mean tight binding;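 note: relative affinity from the bound to unbound sequence frequency ratio in Spec-seq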", "conditions": "protein: recombinant", "units": {"binding signal": "lnKA"}}
{"binder": "B1", "binding signal": -2.76}
{"binder": "B2", "binding signal": -4.16}
{"binder": "B3", "binding signal": -4.41}
{"binder": "B4", "binding signal": -4.9}
{"binder": "B5", "binding signal": -7.13}
{"binder": "B6", "binding signal": -8.13}
{"binder": "B7", "binding signal": -8.19}
{"binder": "B8", "binding signal": -8.01}
{"binder": "B9", "binding signal": -7.5}
{"binder": "B10", "binding signal": -7.33}
{"binder": "B11", "binding signal": -7.86}
{"binder": "B12", "binding signal": -7.91}
{"binder": "B13", "binding signal": -8.59}
{"binder": "B14", "binding signal": -8.24}
{"molecular_target": "dAsCas12a K548R (Acidaminococcus sp., UniProt U2UMQ6 1-1307, K548R;D908A;E993A;D1235A)", "experiment": "Spec-seq (native PAGE EMSA with sequencing of bound and unbound); 25 mM Tris-HCl pH 7.4, 150 mM KCl, 5 mM MgCl2, 10% glycerol, 1 mM DTT, 40 ng/uL salmon sperm DNA; 400 nM Cas12a, 480 nM crRNA, 50 nM library, 37 C 1 h; native PAGE at room temperature; high values mean tight binding", "conditions": "protein: recombinant", "units": {"binding signal": "lnKA"}}
{"binder": "B1", "binding signal": -4.73}
{"binder": "B2", "binding signal": -5.45}
{"binder": "B3", "binding signal": -5.19}
{"binder": "B4", "binding signal": -6.23}
{"binder": "B5", "binding signal": -8.23}
{"binder": "B7", "binding signal": -8.64}
{"molecular_target": "d-enCas12a (Acidaminococcus sp., UniProt U2UMQ6 1-1307, E174R;S542R;K548R;D908A;E993A;D1235A)", "experiment": "Spec-seq (native PAGE EMSA with sequencing of bound and unbound); 25 mM Tris-HCl pH 7.4, 150 mM KCl, 5 mM MgCl2, 10% glycerol, 1 mM DTT, 40 ng/uL salmon sperm DNA; 400 nM Cas12a, 480 nM crRNA, 50 nM library, 37 C 1 h; native PAGE at room temperature; high values mean tight binding;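 note: relative affinity from the bound to unbound sequence frequency ratio in Spec-seq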", "conditions": "protein: recombinant", "units": {"binding signal": "lnKA"}}
{"binder": "B1", "binding signal": -0.44}
{"binder": "B2", "binding signal": -0.456}
{"binder": "B3", "binding signal": -0.519}
{"binder": "B4", "binding signal": -1.2}
{"binder": "B5", "binding signal": -2.42}
{"binder": "B6", "binding signal": -2.24}
{"binder": "B7", "binding signal": -2.56}
{"binder": "B8", "binding signal": -5.1}
{"binder": "B9", "binding signal": -5.02}
{"binder": "B10", "binding signal": -4.8}
{"binder": "B11", "binding signal": -5.67}
{"binder": "B12", "binding signal": -5.7}
{"binder": "B13", "binding signal": -5.61}
{"binder": "B14", "binding signal": -5.52}
{"molecular_target": "d-enCas12a-Ultra (Acidaminococcus sp., UniProt U2UMQ6 1-1307, E174R;S542R;K548R;M537R;F870L;D908A;E993A;D1235A)", "experiment": "Spec-seq (native PAGE EMSA with sequencing of bound and unbound); 25 mM Tris-HCl pH 7.4, 150 mM KCl, 5 mM MgCl2, 10% glycerol, 1 mM DTT, 40 ng/uL salmon sperm DNA; 400 nM Cas12a, 480 nM crRNA, 50 nM library, 37 C 1 h; native PAGE at room temperature; high values mean tight binding;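 note: relative affinity from the bound to unbound sequence frequency ratio in Spec-seq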", "conditions": "protein: recombinant", "units": {"binding signal": "lnKA"}}
{"binder": "B1", "binding signal": -0.171}
{"binder": "B2", "binding signal": -0.172}
{"binder": "B3", "binding signal": -0.186}
{"binder": "B4", "binding signal": -0.339}
{"binder": "B5", "binding signal": -0.548}
{"binder": "B6", "binding signal": -0.762}
{"binder": "B7", "binding signal": -0.883}
{"binder": "B8", "binding signal": -2.64}
{"binder": "B9", "binding signal": -1.82}
{"binder": "B10", "binding signal": -1.58}
{"binder": "B11", "binding signal": -2.87}
{"binder": "B12", "binding signal": -3.19}
{"binder": "B13", "binding signal": -3.36}
{"binder": "B14", "binding signal": -3.42}
